Compound activity: PubChem, National Center for Advancing Translational Sciences (NCATS)
Six1-Eya2 blk: qHTS Assay for Inhibitors of the Six1/Eya2 Interaction; AID 651725, 2012; actives 0.56% (n = 360,000); Homeobox protein SIX1 (Homo sapiens) + Protein phosphatase EYA2 (Homo sapiens), …; AlphaScreen GST-Six1/His-Eya2 binding, biochemical; stronger effect = lower value; activity change, % (no concentration beside the values); in the data active = activity change below about -65%; inconclusive = mostly about -30% to -63%
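Compounds are tested against tagged Six1 and Eya2 proteins bridged by glutathione donor and nickel acceptor beads; after a one-hour incubation at 37 °C without light, AlphaScreen emission is recorded.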
L3MBTL1 inh: qHTS Assay for the Inhibitors of L3MBTL1 | Lethal(3)malignant brain tumor-like protein 1 (Homo sapiens), Q9Y468 | AlphaScreen L3MBTL1–H3K9me1 peptide binding | actives 0.66% (n = 230,000) | Potency, µM (doses to about 57.1 µM), without a hit: at the top dose activity, negative = inhibition, most hits filed as inhibitors | AID 485360, 2010; note: potency is the fitted concentration of half-maximal effect; nearly all actives have a fitted effect of over 60% in size
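Read-out is AlphaScreen signal from streptavidin donor and nickel chelate acceptor beads (10 ug/mL final each) bridging L3MBTL1 (50 nM) and biotinylated K9-monomethylated H3(1-15) peptide (75 nM), after 30 min compound exposure at room temperature.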
USP2a block: qHTS Assay for Inhibitors of Ubiquitin-specific Protease USP2a Using CHOP2 as the Reporter. Ubiquitin carboxyl-terminal hydrolase 2 (Homo sapiens), O75604. USP2 core, Ub-CHOP2 coupled fluorogenic reporter, 485/531. Potency, µM (top dose mostly 38.3 µM), inactives show at the highest dose activity change, negative = inhibition, usual class: inhibitors. actives 0.01% (n = 330,000);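 note: potency is the fitted concentration of half-maximal effect; plate controls were DMSO wells for no effect and full inhibition by NEM control for full effect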
Target sequence (O75604 whole entry, looked up): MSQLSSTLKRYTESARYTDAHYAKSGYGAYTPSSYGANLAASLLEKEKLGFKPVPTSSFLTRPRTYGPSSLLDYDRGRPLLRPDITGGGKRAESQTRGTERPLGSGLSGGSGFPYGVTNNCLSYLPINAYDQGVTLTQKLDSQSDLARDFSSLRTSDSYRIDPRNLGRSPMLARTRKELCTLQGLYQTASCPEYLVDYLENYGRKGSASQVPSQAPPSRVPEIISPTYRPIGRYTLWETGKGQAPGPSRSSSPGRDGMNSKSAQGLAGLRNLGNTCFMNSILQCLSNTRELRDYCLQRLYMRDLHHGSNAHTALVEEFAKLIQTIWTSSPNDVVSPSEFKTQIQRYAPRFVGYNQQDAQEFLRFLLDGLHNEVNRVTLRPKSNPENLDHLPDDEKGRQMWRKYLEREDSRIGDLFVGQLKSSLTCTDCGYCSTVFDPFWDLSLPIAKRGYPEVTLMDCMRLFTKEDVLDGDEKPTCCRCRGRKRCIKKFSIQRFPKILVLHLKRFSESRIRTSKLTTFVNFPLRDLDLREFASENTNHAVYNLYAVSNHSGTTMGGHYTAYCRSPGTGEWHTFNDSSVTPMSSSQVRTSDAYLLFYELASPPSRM
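USP2 core (10nM final) preincubated 30min RT with compound in 20mM Tris-HCl pH 8.0, 2mM CaCl2, 2mM beta-mercaptoethanol, 0.05% CHAPS; 25nM Ub-CHOP2 plus 25nM reporter substrate added, fluorescence (Ex485/Em531) read after 60min.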
CtBP-E1A inh: qHTS Assay for Inhibitors of the CtBP/E1A Interaction. AlphaScreen GST-E1A/His-CtBP binding, 1536-well; stronger effect = lower value. actives 0.49% (n = 340,000). CtBP / adenovirus E1A interaction (AlphaScreen). activity change, % (no concentration beside the values); in the data active = activity change below about -65%; inconclusive = mostly about -30% to -63%
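AlphaScreen with 125 nM GST-E1A and 125 nM His-CtBP (5X stocks) in Tris pH 8.0, 300 mM NaCl, BSA, Tween 20, TCEP. Compounds preincubated 2 h at 37 deg C, then glutathione donor/nickel acceptor beads added for 1 h at 37 deg C in dark.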
uPA generation: qHTS for Inhibitors of Cell Surface uPA Generation. cell surface uPA generation assay, qHTS. Potency, µM (titrated, usually from 38.3 µM), inactives show top-dose activity change, negative = inhibition, most hits filed as inhibitors. actives 0.31% (n = 330,000); active = well fitted inhibition curve with a large enough effect; inconclusive = small, poorly fitted or top-dose-only effect; inactive = no such curve, though single readings can be large or run the other way; tested in mouse RAW 264.7 cells; note: potency is the fitted concentration of half-maximal effect; nearly all actives have a fitted effect of over 55% in size
Eya2 inh: qHTS Assay for Inhibitors of the Phosphatase Activity of Eya2; recombinant Eya2, OMFP fluorescence dephosphorylation (OMFP is methylfluorescein phosphate); Protein phosphatase EYA2 (Homo sapiens), O00167; Potency, µM (titrated, usually from 76.9 µM), for inactives: at the top dose activity, negative = inhibition, hits mostly inhibitors; actives 0.006% (n = 330,000); note: potency is the fitted concentration of half-maximal effect
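Eya2 (0.2 uM) preincubated 10 min at ambient with compound, then OMFP substrate added at 50 uM; 10 min reaction in 50 mM HEPES pH 7.5, 50 mM NaCl, 5 uM MgCl2, 0.05% BSA, 1 mM DTT. Fluorescence read at Ex 485/Em 525 nm.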
Starred values were filed as active, the others as inactive; ? = inconclusive; · = not tested or not shown. Only some compounds are listed: those with a hit (about 1.2% of all), similar ones and a draw of the others. Unless noted, calls come from the whole dose curve; as a rule, active = well fitted curve in the direction sought with a large enough effect; inconclusive = small, poorly fitted or top-dose-only effect, or another doubt; inactive = no such curve, though single readings can be large; an effect the other way counts as inactive or inconclusive. Unless noted, % is set by controls: 0 for no effect and ±100 for the full control effect.

SMILES | Six1-Eya2 blk | L3MBTL1 inh | USP2a block | CtBP-E1A inh | uPA generation | Eya2 inh
CC(NC(=O)CCl)c1ccccc1Br (centres undefined) | 3 | · | -1% | -4 | -13% | 9%
O=C(c1cc2nc(-c3ccco3)cc(C(F)(F)F)n2n1)N1CCCCCC1 | 7 | 15% | 2% | 0 | -12% | 2%
O=C1C=CC[C@H](/C=C/C[C@@H](O)C[C@H](O)CCc2ccccc2)O1 | 2 | · | · | -6 | 10µM* | ·
COc1ccccc1C1=NN(C2=NN=C(N)Cc3ncnn32)C(O)(C(F)(F)F)C1 (centres undefined) | ? | 59% | 2% | -65* | -17% | -22%
NC1=NN=C(N2N=C(c3ccc(Br)cc3)CC2(O)C(F)(F)F)n2ncnc2C1 (centres undefined) | ? | · | -3% | -8 | · | -24%
COc1ccc(C(NC(=O)C(C)C)c2ccc3cccnc3c2O)cc1 (centres undefined) | -89* | · | -1% | -93* | 7% | 0%
NNc1ccc(Cc2ccc(Cl)cc2Cl)nn1 | -22 | 13µM* | 3% | -14 | -4% | -4%
COc1ccc(C(CCNCc2ccc(N(C)C)cc2)c2ccccc2OC)cc1 (centres undefined) | -74* | · | 3% | -75* | -5% | ?
CCOC(=O)[C@]12CCCC=C1N(Cc1ccc3c(c1)OCO3)C(=O)[C@H](CC(=O)NCC1CCCCC1)C2 | -9 | · | · | -3 | · | ·
CC(NC(=O)/C(C#N)=C1\N=C(NC(=O)c2ccco2)c2ccccc21)c1ccccc1 (centres undefined) | -15 | -15% | -2% | -12 | -1% | 56µM*
O=C(NCC1CCCO1)C(c1ccc(F)cc1)N(Cc1ccc2c(c1)OCO2)C(=O)c1ccc(CN2CCOCC2)o1 (centres undefined) | 3 | 3% | 6% | -2 | 5% | 6%
O=C(Cc1cccs1)NCCS(=O)(=O)N1CCN(c2cccc(Cl)c2)CC1 | 10 | -2% | 1% | -18 | -1% | 5%
CSc1ccc(/C=C/C(=O)NC(=O)c2ccccc2O)cc1 | -20 | ? | 0% | ? | 11µM* | 0%
c1ccc(CNCCN2CCNCC2)nc1 | -86* | ? | 1% | -72* | · | -2%
Cc1cc2nc(-c3ccc(F)cc3)c(CC3CCCCC3)n2c(C)c1Br | 9 | · | · | 14 | · | ·
CCOC(=O)C1CCCN(C(=O)c2ccc(-c3ccc([N+](=O)[O-])cc3)o2)C1 (centres undefined) | ? | -1% | -1% | -2 | -28% | 10%
CCOc1ccc(NC2=C(OC)C(=O)c3ccccc3C2=O)cc1 | -75* | 25µM* | 1% | ? | 0% | 1%
ClCC1CN(Cc2ccccc2Cl)CCO1 (centres undefined) | 5 | · | -1% | 1 | -11% | 2%
COc1ccc(-n2nc3c(c2NC(=O)COc2cccc(OC)c2)CS(=O)(=O)C3)cc1 | -5 | · | 4% | 3 | -16% | 2%
Cc1c(NC(=O)CN2C(=O)NC3(CCCC3)C2=O)c(=O)n(-c2ccccc2)n1C | -8 | · | -2% | -9 | 5% | 2%
N#CC1(NC(=O)CSc2nnc(-c3ccccc3F)n2N)CCCCC1 | -3 | 4% | 1% | 7 | 2% | -16%
Cc1ccc(CSc2nc3ccncc3[nH]2)cc1 | 3 | · | -2% | -1 | -99% | -1%
Oc1ccc(COCc2ccc(F)cc2)c2cccnc12 | · | ? | -1% | · | · | 13%
COc1cccc(/C=N/NC(=O)CNC(=O)C2COc3ccccc3O2)c1O (centres undefined) | ? | 6% | -1% | -83* | ? | 0%
O=c1[nH][nH]cc1C=Nc1ccccc1Cl | 14 | 23% | 10% | · | -6% | 4%
SMILES | Six1-Eya2 blk | L3MBTL1 inh | USP2a block | CtBP-E1A inh | uPA generation | Eya2 inh
Cc1cccc(N2CCN(C(=O)CSc3ccsc3[N+](=O)[O-])CC2C)c1 (centres undefined) | -24 | 32µM* | -14% | -16 | -12% | 1%
Cc1cc(C(=O)CCl)c(C)n1-c1cccc(S(=O)(=O)N2CCOCC2)c1 | -69* | · | 1% | -91* | -3% | 4%
CCOC(=O)CCCCC(=O)c1[nH]c(=O)[nH]c1C[n+]1ccccc1 | · | · | 7% | · | · | 7%
COC(=O)CN(C)C(=O)c1ccccc1OC1CCN(S(C)(=O)=O)CC1 | 7 | 62% | -3% | 6 | 3% | 6%
N#C/C(=C\c1coc2ccc(O)cc2c1=O)C(=O)Nc1nc2ccccc2s1 | -75* | · | 30% | -87* | ? | ?
O=C(N/N=C/c1ccc(-c2ccc(S(=O)(=O)Nc3ncccn3)cc2)o1)c1cc2ccccc2cc1O | -67* | · | ? | -20 | 5% | 22%
COc1ccc(C(=O)Nc2ccc(-c3cn4ccsc4n3)cc2)cc1S(=O)(=O)N1CCOCC1 | -77* | -6% | 4% | -73* | · | -1%
Nc1nc(CN2CCCCCC2)nc(Nc2ccccc2)n1 | -28 | 28µM* | 0% | -22 | 3% | -6%
COc1ccc(C(=O)N[C@H](C(=O)Nc2nc3ccccc3[nH]2)C(C)C)cc1 | 0 | -4% | -1% | -1 | -5% | -16%
Cc1cccc(N=C2NC(=O)S/C2=C\c2ccco2)c1 | -22 | ? | 2% | -12 | -2% | -2%
CC12CCC(C(=O)N(CSC(=S)N/N=C\c3ccccc3O)C1=O)C2(C)C (centres undefined) | -89* | 5.6µM* | -2% | -94* | -8% | 11%
COc1ccc(-c2cc(=O)c3c(O)c(OC)c(OC)c(OC)c3o2)cc1 | -7 | · | · | -6 | -1% | ·
Cc1nc2ccccc2c(=O)n1/N=C/c1ccccc1O | -27 | 3% | 3% | ? | -2% | -16%
N#CC1=C(N)Oc2c(ccc3cccnc23)C1c1ccccc1 (centres undefined) | 7 | -9% | 1% | ? | 1.3µM* | -1%
CCn1c(SCC(=O)N/N=C/C=C\c2ccco2)nc2ccccc21 | -15 | 32µM* | 2% | -13 | -3% | 3%
Cc1ccc(S(=O)(=O)c2ncccc2N)cc1 | 7 | · | -5% | · | 7% | 6%
CC(=O)c1ccc(OC2(C)CCN(CCOc3ccc(C)cc3)C2)cc1 (centres undefined) | 2 | · | · | -25 | · | ·
COc1cccc(/C=N/NC(=O)c2c(C)nc3ccc(Cl)cn23)c1O | -78* | · | 0% | -94* | -11% | 3%
COc1cc2cccc(OC)c(=O)c2c(O)c1OC | -11 | -1% | -1% | -19 | -10% | 2%
